Inconclusive results are not listed. Activity calls are given as the source filed them. Unless noted, calls follow the shape of the dose curve; as a rule, active = well fitted curve in the direction sought with a large enough effect; inconclusive = small, poorly fitted or top-dose-only effect, or another doubt; inactive = no such curve, though single readings can be large; an effect the other way counts as inactive or inconclusive. Residues, ends and D or L forms follow the SMILES beside them. *: point of attachment. Cbz = O=C(OCc1ccccc1)*

The subject of one assay is astro (control astrocytes). The experiment in a line: Drug repurposing screens with cells derived from glioblastoma tumor samples (AID 1345199). Also: nearly all actives have a fitted effect of over 40% in size. Also: potency is read from the fitted curve at half-maximal effect. As to activity, negative = cell killing: % is scaled to controls: 0 for no effect and ±100 for the full control effect. The conditions noted are these: viability, ATP luminescence, 48 h; series mostly up to 45.9 µM; activity, negative = cell killing: at the top concentration. Summed up: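 Four patient lines of CD133+ GBM neurospheres were screened at several concentrations; hits were retested in those lines plus three slower-growing GBM lines, using 48-hour treatment and ATP-based viability.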
With `COC1=C(OC)C(=O)C(CC=C(C)CCC=C(C)CCC=C(C)CCC=C(C)CCC=C(C)CCC=C(C)CCC=C(C)CCC=C(C)CCC=C(C)CCC=C(C)C)=C(C)C1=O`, the “activity, negative = cell killing” value was -6.51% (inactive).

`Cc1onc(-c2ccccc2)c1C(=O)N[C@@H]1C(=O)N2[C@@H](C(=O)O)C(C)(C)S[C@@H]12`: the “activity, negative = cell killing” value is -7.67% (inactive).

Take `CC1(C)[C@H](O[C@H]2O[C@H](C(=O)O)[C@@H](O)[C@H](O)[C@H]2O[C@@H]2O[C@H](C(=O)O)[C@@H](O)[C@H](O)[C@H]2O)CC[C@@]2(C)[C@H]1CC[C@]1(C)[C@H]2C(=O)C=C2[C@H]3C[C@@](C)(C(=O)O)CC[C@]3(C)CC[C@]21C`: the “activity, negative = cell killing” value is -2.25% (inactive).

Consider `O=C1c2c(O)cccc2[C@@H]([C@@H]2O[C@H](CO)[C@@H](O)[C@H](O)[C@H]2O)c2cc(CO)cc(O)c21`, for which the “activity, negative = cell killing” value is -6.76% (inactive).

Turning to `Nc1ccn(C[C@@H](CO)OCP(=O)(O)O)c(=O)n1`, the “activity, negative = cell killing” value was -6.73% (inactive).

As to `Cc1ccccc1C(=O)Nc1ccc(C(=O)N2CCCC(O)c3cc(Cl)ccc32)c(C)c1` (centres undefined), the “activity, negative = cell killing” value was -19.1% (inactive).

For the compound `CC(C)N1[N]C(=C2C=c3cc(O)ccc3=N2)c2c(N)ncnc21`, the Potency was 3.55 µM (active).

On to `Nc1ccn(C2CO[C@H](CO)O2)c(=O)n1` (some centres undefined), for which the “activity, negative = cell killing” value is -15.5% (inactive).

With `C[C@H]1C[C@H]2[C@@H]3CCC4=CC(=O)C=C[C@]4(C)[C@@H]3C(=O)C[C@]2(C)[C@@]1(O)C(=O)CO`, the “activity, negative = cell killing” value was 2.41% (inactive).

Turning to `O=C(O)C(=O)Nc1cccc(C2=NN=N[N]2)c1`, the “activity, negative = cell killing” value was -10.4% (inactive).

For the compound `CCCCCCCN(CC)CCCC(O)c1ccc(NS(C)(=O)=O)cc1` (centres undefined), the “activity, negative = cell killing” value was -19.2% (inactive).

In the case of `N[C@H]1CN(c2c(F)cc3c(=O)c(C(=O)O)cn(C4C[C@@H]4F)c3c2Cl)CC12CC2` (some centres undefined), the “activity, negative = cell killing” value is -10.7% (inactive).

As to `CCCCCCCCCCCCCCCC(=O)OC[C@@H](NC(=O)C(Cl)Cl)[C@H](O)c1ccc([N+](=O)[O-])cc1`, the “activity, negative = cell killing” value was -10.1% (inactive).

`C#CCC(Cc1cnc2nc(N)nc(N)c2n1)c1ccc(C(=O)N[C@@H](CCC(=O)O)C(=O)O)cc1` (some centres undefined): the “activity, negative = cell killing” value is -21.2% (inactive).

System in the next assay: not listed separately
The assay is described as follows: qHTS assay to identify inhibitors of the type 1 interferon - major histocompatibility complex class I in skeletal muscle: Counter screen cell viability and HiBit confirmation (AID 1347412). Also: nearly all actives have a fitted effect of over 60% in size. Also: potency is read from the fitted curve at half-maximal effect. As to activity change, negative = inhibition: % is scaled to controls: 0 for no effect and ±100 for the full control effect. The conditions noted are these: iHSKM muscle cells + IFN-b, HiBiT or CellTiter-Glo, 24 h; Potency: HiBiT; Viability, at 45.9 µM (top of the series); activity change, negative = inhibition: at the top concentration. Summed up: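 CRISPR HLA-B*08:01-HiBit immortalized human myoblasts (C25cl48) stimulated with 4 ng/ml IFN-beta and compounds (12-point 1:3, top 46 uM final) for 24 h at 37 C. Duplicate plates read by HiBit lytic luminescence or CellTiter Glo ATP.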
Background: In qHTS, concentration-response curves come from the screen itself.
As to `CC(C)C[C@H](NC(=O)[C@@H](NC(=O)c1cccc(-c2ccccc2)n1)[C@@H](C)O)B(O)O`, the Potency was 0.0557 µM (active).

For the compound `Cn1cc(CNCC2CCN(c3ncc(C(=O)NO)cn3)CC2)c2ccccc21`, the Potency is 0.157 µM (active).

As for `COc1cc(O)c2c(c1)C1OC1C[C@H](O)[C@H](O)C(=O)C=CC[C@H](C)OC2=O` (some centres undefined), the Potency is 8.83 µM (active).

Consider `CC(C)c1cnn2c(NCc3ccccc3)cc(NCCCCCCN)nc12`, for which the Potency entry is “inactive”.

With `COC[C@H](NC(=O)c1cnc(C)s1)C(=O)N[C@@H](COC)C(=O)N[C@@H](Cc1ccccc1)C(=O)[C@@]1(C)CO1`, the Potency is 0.198 µM (active).

As to `Cc1cc(Nc2ncc3c(n2)N(C)C(=O)N(c2cc(NC(=O)c4cccc(C(F)(F)F)c4)ccc2C)C3)n(C)n1`, the Potency was 0.883 µM (active).

For the compound `Cc1cnc(NC(=O)Nc2cc(Br)c(C)cc2OC[C@@H]2CNCCO2)cn1`, the Potency result was “inactive”.

Regarding `CC(C)C[C@@H](C=O)NC(=O)[C@H](CC(C)C)NC(=O)[C@H](CC(C)C)NC(=O)OCc1ccccc1` (Cbz-Leu-Leu-Leu-aldehyde), the Potency was 6.25 µM (active).

As for `CC(C)(N)c1ccc(-c2nc3ccccc3nc2-c2ccccc2)cc1`, the “activity change, negative = inhibition” value is 23.9% [HiBiT, at 45.9 µM] (inactive).

For `CCOC(=O)[C@@H](N)Cc1ccc(-c2cc(O[C@H](c3ccc(Cl)cc3-n3ccc(C)n3)C(F)(F)F)nc(N)n2)cc1`, the Potency was 19.8 µM (active).

In the case of `OCCNC1CCCc2c1[nH]c1ccc(-c3ccccc3)cc21` (centres undefined), the “activity change, negative = inhibition” value was -29.7% (inactive).

On to `CCS(=O)(=O)Nc1ccc2[nH]c(O)c(C(=Nc3ccc(CN4CCCCC4)cc3)c3ccccc3)c2c1`, for which the Potency was 0.625 µM (active).

For the compound `Cc1cnc(Nc2ccc(CN3CCOCC3)cc2)nc1Nc1cccc(S(=O)(=O)NC(C)(C)C)c1`, the Potency was 8.83 µM (active).

Take `CCCCC(=O)O[C@]1(C(=O)CO)[C@@H](C)C[C@H]2[C@@H]3CCC4=CC(=O)C=C[C@]4(C)[C@@]3(F)[C@@H](O)C[C@@]21C`: the “activity change, negative = inhibition” value is 11.3% (inactive).

Turning to `N#Cc1c(C2CCNCC2)cc(-c2c(O)cccc2OCC2CC2)nc1N`, the “activity change, negative = inhibition” value is -7.5% (inactive).

As to `Cc1ccc2nc(NCCN)c3ncc(C)n3c2c1`, the Potency is 3.13 µM (active).

For `CN(C)CCN1C(=O)c2cccc3cc(N)cc(c23)C1=O`, the Potency was 8.83 µM (active).

On to `COc1cc(CCc2cc(NC(=O)c3ccc(N4C[C@@H](C)N[C@@H](C)C4)cc3)n[nH]2)cc(OC)c1`, for which the “activity change, negative = inhibition” value was -16% [HiBiT, at 45.9 µM] (inactive).

On to `CCc1ccc(C(=O)Nc2cc(CN3CCN(C)CC3)cc(C(F)(F)F)c2)cc1C#Cc1cnc2ccnn2c1`, for which the Potency was 24.9 µM (active).

With `c1cc(N[C@@H]2CCNC2)nc(-c2cnc3ccc(-c4cn[nH]c4)cn23)c1`, the Potency entry is “inactive”.

Consider `CC(C)c1cc(C(C)C)c(CC(=O)NS(=O)(=O)Oc2c(C(C)C)cccc2C(C)C)c(C(C)C)c1`, for which the “activity change, negative = inhibition” value was -16.8% (inactive).

For the compound `Cc1cnc(Nc2ccc(N3CCN(C)CC3)cc2)nc1Nc1cccc(S(=O)(=O)NC(C)(C)C)c1`, the Potency is 2.79 µM (active).

In the next assay the target is Nuclear receptor subfamily 1 group I member 2 (Rattus norvegicus) (UniProt Q9R1A7). The assay is described as follows: qHTS assay for small molecule activators of the rat pregnane X receptor (rPXR) signaling pathway (AID 651751; call rule not given here; also: 0% is about no effect). The conditions noted are these: rPXR reporter cells, luciferase (One-Glo), 24 h.
Sequence of Nuclear receptor subfamily 1 group I member 2 (Rattus norvegicus) (Q9R1A7 whole entry, looked up): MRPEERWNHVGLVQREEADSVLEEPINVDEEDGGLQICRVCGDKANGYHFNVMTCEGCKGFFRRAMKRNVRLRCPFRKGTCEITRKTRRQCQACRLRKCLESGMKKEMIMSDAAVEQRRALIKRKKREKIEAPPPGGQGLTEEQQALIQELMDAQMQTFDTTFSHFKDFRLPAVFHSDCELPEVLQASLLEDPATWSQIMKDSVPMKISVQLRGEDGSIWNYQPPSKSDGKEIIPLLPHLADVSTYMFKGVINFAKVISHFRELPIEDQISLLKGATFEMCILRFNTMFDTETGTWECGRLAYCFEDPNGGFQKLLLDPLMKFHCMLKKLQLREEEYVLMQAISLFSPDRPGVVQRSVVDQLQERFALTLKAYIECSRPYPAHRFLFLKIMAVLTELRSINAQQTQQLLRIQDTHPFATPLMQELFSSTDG
For the compound `OC[C@@H](O)[C@@H](O)[C@H](O)[C@@H](O)CO`, the max response was 14.3% (inactive).

Turning to `O=C1c2cccc(O)c2C(=O)c2c(O)cc(CO)cc21`, the max response is -0.0257% (inactive).

Take `Cc1cc(O)c2c(c1)C(=O)c1cccc(O)c1C2=O`: the max response was -1.64% (inactive).

(Values after PubChem BioAssay (NCATS).)
